Experimental findings from PubChem BioAssay AID743498 (The Scripps Research Institute Molecular Screening Center, 2014) are described below.

Values without a mark were called inactive. Active and inactive are the calls of the source.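 The calls were made as follows: active = IC50, the dose giving half inhibition, at or below 10 µM; inactive = IC50 above 10 µM.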

This assay can be described thus: DNA CAG repeat dye-complex inhibitors – biochemical, fluorescence, 5'CAG/3'GTC DNA, powders, MedChem round 1, counter-screen for r(CAG) RNA repeat binder project, late-stage follow-up (AID 743498). The note with it: DNA d(CAG) repeat TO-PRO-1 dye displacement. (In general: A counterscreen serves to expose hits that act by an unwanted route or on another target.)
For the molecule `NS(=O)(=O)c1ccc(NC(=O)/C=C/c2cn(-c3ccccc3)nc2-c2cccc(Cl)c2)cc1`, the IC50 (commonly the midpoint of a concentration-inhibition curve) is more than 29.9 µM.
Turning to `CCOC(=O)N1CCC(NC(=O)/C=C/c2cn(-c3ccccc3)nc2-c2ccccc2)CC1`, the IC50 is more than 29.9 µM.
Consider `COC(=O)c1ccc(NC(=O)/C=C/c2cn(CCC#N)nc2-c2ccc(F)cc2)cc1`, for which the IC50 is more than 29.9 µM.
The value for `O=C(/C=C\c1cn(-c2ccccc2)nc1-c1ccc(F)cc1)Nc1ccc(C(=O)O)cc1` was 4.76 µM (active).
As for `CN(C)C(=O)C1CCN(C(=O)/C=C/c2cn(-c3ccccc3)nc2-c2ccccc2)CC1`, the IC50 is more than 29.9 µM.
The value for `Cc1c(C(=O)Nc2ccc(S(=O)(=O)NCCCN3CCOCC3)cc2)oc2ccc(F)cc12` was more than 29.9 µM.
Regarding `Cc1c(C(=O)Nc2ccc(S(=O)(=O)Nc3ncccn3)cc2)oc2ccc(F)cc12`, the IC50 was more than 29.9 µM.
Consider `CC(=O)NS(=O)(=O)c1ccc(NC(=O)/C=C/c2cn(-c3ccccc3)nc2-c2ccccc2)cc1`, for which the IC50 was 3.6 µM (active).
For the molecule `O=C(/C=C/c1cn(-c2ccccc2)nc1-c1ccccc1)Nc1cc(S(=O)(=O)N2CCCC2)ccc1Cl`, the IC50 is more than 29.9 µM.
As to `COc1ccc(-c2nn(-c3ccccc3)cc2/C=C/C(=O)Nc2ccc(C(=O)O)cc2)cc1`, the IC50 was 3.83 µM (active).
For `Cc1ccc(-c2nn(-c3ccccc3)cc2/C=C/C(=O)Nc2ccc(S(N)(=O)=O)cc2)cc1`, the IC50 was more than 29.9 µM.
With `CN1CCC(N(C)C(=O)/C=C/c2cn(-c3ccccc3)nc2-c2ccccc2)CC1`, the IC50 was more than 29.9 µM.
